Source: PubChem BioAssay AID1159580 (chemical genetic matrix, 2015)
Where “and” joins values, the source holds several entries; their conditions need not be identical. Identical values can stand only once. Among all 5,500 compounds or so, about 2,000 (36%) were called active. Another 18% or so got no clear call; they are omitted. Cut-off read from the data, not from the text of the source: active = normalized growth mostly below about 0.91 (no sharp cut-off); inconclusive = no clear call, values can overlap the other calls; inactive = mostly above about 0.92. The list shows a part of the results.

Assay: chemical genetic growth profiling, strain panel (AID 1159580);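 note: tested at 20 µM; growth read once vehicle control cultures reached saturation at 30 °C; 1 = growth at the plate median or of vehicle wells; lower values mean less growth of the strain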
Conditions: S. cerevisiae deletion strains, growth OD

Measured: normalized growth

NCC(O)c1ccc(O)cc1 (stereo not given)
inactive: locus YAL013W, strain DEP1, stronger effect = lower value 0.996 and 1.01 | locus YAL021C, strain ccr4, stronger effect = lower value 1.01 | locus YAL026C, strain drs2, stronger effect = lower value 1.01 | locus YAL030W, strain snc1, stronger effect = lower value 0.997 | locus YAL040C, strain CLN3, stronger effect = lower value 1 | locus YBL061C, strain skt5, stronger effect = lower value 1.01 | locus YBR009C, strain hhf1, stronger effect = lower value 0.995 | locus YBR021W, strain FUR4, stronger effect = lower value 0.987 | locus YBR023C, strain chs3, stronger effect = lower value 0.998 | locus YBR171W, strain sec66, stronger effect = lower value 0.995 | locus YBR229C, strain ROT2, stronger effect = lower value 0.977 | locus YBR231C, strain swc5, stronger effect = lower value 1.02 | locus YBR279W, strain paf1, stronger effect = lower value 1.02 | locus YCL011C, strain gbp2, stronger effect = lower value 1.03 | locus YCL016C, strain dcc1, stronger effect = lower value 1.03 | locus YCL029C, strain bik1, stronger effect = lower value 0.966 | locus YCL061C, strain MRC1 (second series), stronger effect = lower value 1.01 | locus YCL069W, strain vba3, stronger effect = lower value 1 | locus YCR088W, strain abp1, stronger effect = lower value 0.993 | locus YDL005C, strain med2, stronger effect = lower value 0.998 | locus YDL035C, strain GPR1, stronger effect = lower value 1.01 | locus YDL040C, strain nat1, stronger effect = lower value 0.999 | locus YDL074C, strain BRE1, stronger effect = lower value 1 | locus YDL101C, strain DUN1, stronger effect = lower value 0.987 | locus YDL134C, strain PPH21, stronger effect = lower value 0.996 | locus YDL185W, strain tfp1, stronger effect = lower value 0.977 | locus YDL192W, strain arf1, stronger effect = lower value 0.984 | locus YDR001C, strain nth1, stronger effect = lower value 1.01 | locus YDR069C, strain doa4, stronger effect = lower value 0.996 | locus YDR101C, strain arx1, stronger effect = lower value 0.987 | locus YDR137W, strain rgp1, stronger effect = lower value 1.02 | locus YDR150W, strain NUM1, stronger effect = lower value 1.01 and 1 | locus YDR159W, strain sac3, stronger effect = lower value 0.963 | locus YDR162C, strain NBP2, stronger effect = lower value 0.999 | locus YDR195W, strain ref2 0.947 | locus YDR297W, strain sur2, stronger effect = lower value 1.02 | locus YDR318W, strain mcm21, stronger effect = lower value 0.963 | locus YDR334W, strain swr1, stronger effect = lower value 1 | locus YDR335W, strain msn5, stronger effect = lower value 1.01 | locus YDR363W, strain ESC2, stronger effect = lower value 1 | locus YDR388W, stronger effect = lower value 0.97 | locus YDR392W, strain spt3, stronger effect = lower value 0.995 | locus YDR502C, strain sam2, stronger effect = lower value 0.988 | locus YEL003W, strain gim4, stronger effect = lower value 1.01 | locus YEL037C, strain rad23, stronger effect = lower value 1.01 | locus YEL061C, strain CIN8 (second series), stronger effect = lower value 0.999 | locus YEL061C, strain CIN8, stronger effect = lower value 1 | locus YER002W, strain NOP16, stronger effect = lower value 1 | locus YER015W, strain faa2, stronger effect = lower value 1.01 | locus YER016W, strain bim1, stronger effect = lower value 0.999 | locus YER110C, stronger effect = lower value 0.976 | locus YER111C, strain swi4, stronger effect = lower value 1.01 | locus YER155C, strain BEM2 (second series), stronger effect = lower value 0.977 | locus YER155C, strain BEM2, stronger effect = lower value 0.99 | locus YER167W, strain BCK2, stronger effect = lower value 0.992 | locus YFR010W, strain ubp6, stronger effect = lower value 0.998 | locus YGL078C, strain dbp3, stronger effect = lower value 0.988 | locus YGL086W, strain mad1, stronger effect = lower value 0.993 | locus YGL167C, strain pmr1, stronger effect = lower value 0.997 | locus YGL173C, strain kem1, stronger effect = lower value 1.01 | locus YGL227W, strain vid30, stronger effect = lower value 0.995 | locus YGL240W, strain doc1, stronger effect = lower value 0.985 | locus YGL248W, strain PDE1, stronger effect = lower value 0.989 | locus YGL253W, strain hxk2, stronger effect = lower value 1.03 | locus YGR078C, strain PAC10, stronger effect = lower value 0.989 and 1.03 | locus YGR135W, strain pre9, stronger effect = lower value 0.984 | locus YGR229C, strain SMI1, stronger effect = lower value 1 and 1.01 | locus YGR252W, strain gcn5, stronger effect = lower value 1.03 | locus YHR013C, strain ard1, stronger effect = lower value 0.978 | locus YHR027C, strain rpn1, stronger effect = lower value 1.01 | locus YHR030C, strain SLT2, stronger effect = lower value 0.983 and 0.979 | locus YHR079C, strain IRE1 (second series), stronger effect = lower value 0.975 | locus YHR079C, strain IRE1, stronger effect = lower value 0.982 | locus YHR094C, strain hxt1, stronger effect = lower value 0.986 | locus YHR129C, strain ARP1, stronger effect = lower value 0.994 | locus YHR142W, strain chs7, stronger effect = lower value 1.02 | locus YHR200W, strain rpn10, stronger effect = lower value 0.98 | locus YIL066C, strain RNR3, stronger effect = lower value 0.998 | locus YIL073C, strain SPO22, stronger effect = lower value 0.986 | locus YIL125W, strain kgd1, stronger effect = lower value 0.982 | locus YIR030C, strain dcg1, stronger effect = lower value 0.983 | locus YJL092W, strain hpr5, stronger effect = lower value 1.01 | locus YJL095W, strain BCK1 (second series), stronger effect = lower value 1.01 | locus YJL095W, strain BCK1, stronger effect = lower value 0.962 and 1 | locus YJL115W, strain asf1, stronger effect = lower value 1.01 | locus YJL129C, strain trk1, stronger effect = lower value 1.01 | locus YJL134W, strain LCB3, stronger effect = lower value 0.995 | locus YJL154C, strain vps35, stronger effect = lower value 0.99 | locus YJL164C, strain tpk1, stronger effect = lower value 0.994 | locus YJL166W, strain qcr8, stronger effect = lower value 0.999 | locus YJL168C, strain set2, stronger effect = lower value 0.976 | locus YJL187C, strain SWE1 (second series), stronger effect = lower value 0.988 | locus YJR043C, strain POL32, stronger effect = lower value 0.994 | locus YJR066W, strain TOR1, stronger effect = lower value 0.919 | locus YJR075W, strain HOC1, stronger effect = lower value 0.993
